Results on 40 molecules are retold here after PubChem BioAssay (Tox21).

Each structure is given as a SMILES string. Values joined by “and” are separate entries in the source; they are usually repeats but may differ in a detail not shown here. Equal values may be shown once. Inconclusive results are not listed. Active and inactive are the calls of the source. The call rests on the fitted dose curve; in most records, active means well fitted inhibition curve with a large enough effect in the repeat runs; inconclusive means weak or mixed curves; inactive means no such curve, though single readings can be large or run the other way.
Potency means the concentration at half of the fitted maximal effect.

The assay in a line: qHTS assay to identify small molecule antagonists of the thyroid receptor (TR) signaling pathway (AID 743065). Further: nearly all actives have a fitted effect of over 55% in size. Particulars: GH3.TRE-Luc, T3-stimulated luciferase inhibition, 23.5 h; series mostly up to 70.3 µM. The source says: U.S. Tox21 Program National Center for Advancing Translational Sciences [NCATS] NIH Chemical Genomics Center [NCGC] U.S. Environmental Protection Agency [EPA] National Institutes of Environmental Health Sciences [NIEHS] National Toxicology Program [NTP] U.S. Food and Drug Administration [FDA] Tox21 Assay Overview: Thyroid receptor (TR), a nuclear hormone receptor, plays an important role in development, proliferation, differentiation, metabolism, brain function, and cardiovascular system. […] To profile the Tox21 10K compound library in TR signaling, a cell-based GH3-TRE-Luc assay (GH3.TRE-Luc cell line, developed by the laboratory of Dr. Albertinka J. Murk, Wageningen University) was used to measure the inhibition of TR. GH3 (rat pituitary tumor) cells stably expressing a TR activity sensor consisting of two TR response elements and a luciferase reporter gene.
Tox21 Assay Protocol Summary: GH3.TRE-Luc cells were dispensed at 1500 cells/4 uL/well into 1536-well white solid bottom plates using a Multidrop Combi dispenser (Thermo Fisher Scientific Inc., Waltham, MA). After the assay plates were incubated at 37 C for 4 hours, 23 nL of library compound or DMSO controls was transferred to the assay plates by a pintool station (Kalypsys, San Diego, CA), followed by addition of 1 ul of T3 (1 nM, final concentration in the wells) to stimulate TR transactivation. The assay plates were incubated at 37 C for 23.5 h, and then 1 uL of CellTiter-Fluor reagent (Promega, Madision, WI) of measuring cytotoxicity was added to each well using a Bioraptr Flying Reagent Dispenser (FRD) workstation (Beckman Coulter, Indianapolis, IN, USA). The plates were incubated at 37 C and 5% CO2 for additional 30 min, and fluorescence intensity was measured by a ViewLux plate reader (PerkinElmer, Shelton, CT). For measuring luciferase reporter gene activity, 4 uL of ONE-Glo Luciferase Assay reagent (Promega) was added to each well using a Bioraptr FRD (Beckman Coulter), followed by 30 min incubation at room temperature. The luminescence intensity of plates was recorded by a ViewLux plate reader (PerkinElmer, Shelton, CT).
`CCCCCCOc1ccc(O)cc1`: the Potency was 6.86 µM (active).

As to `CC(C)N=C(N)/N=C(\N)Nc1ccc(Cl)cc1`, the Potency was 2.54 µM (active). The same measure for `CSc1ccc2c(c1)N(CCC1CCCCN1C)c1ccccc1S2` (stereo not given): 7.5 µM (active) and 9.65 µM (active).

As for `C=C[C@](C)(O)CC[C@@H]1[C@@]2(C)CCCC(C)(C)[C@@H]2CC[C@@]1(C)O`, the Potency was 43.3 µM (active). As for `COc1cccc(CCc2ccccc2OCC(CN(C)C)OC(=O)CCC(=O)O)c1` (stereo not given), the Potency is 13.3 µM (active).

Take `Cc1ccc2ccc3cccc4ccc1c2c34`: the Potency entry was “inactive”. For `C[C@@H]1CC[C@H]2C(C)(C)[C@H]3C[C@@]12CC[C@@]3(C)O`, the Potency is 54.4 µM (active). As to `Cc1cn[nH]c1`, the Potency entry is “inactive”. Consider `Cc1cccc(Br)c1`, for which the Potency entry was “inactive”. `COC(=O)C1=C(C)NC(C)=C(C(=O)OCCCN2CCC(c3ccccc3)(c3ccccc3)CC2)C1c1cccc([N+](=O)[O-])c1` (stereo not given): the Potency was 7.5 µM (active). The same measure for `CCCCCCCOC(=O)c1ccc(O)cc1`: 61.1 µM (active). Turning to `O=Cc1ccc(F)cc1`, the Potency result was “inactive”. With `CCCCCCCC/C=C/CCCOC(C)=O`, the Potency result is “inactive”. The same measure for `CCN(CC)CCCN(c1ccccc1)C1Cc2ccccc2C1`: 2.11 µM (active). In the case of `Nc1ccc2cc3ccc(N)cc3nc2c1`, the Potency was 5.31 µM (active) and 3.06 µM (active).

Take `O=C1NC2CCCCN2C12CCN(CCCN1c3ccccc3CCc3ccc(Cl)cc31)CC2` (stereo not given): the Potency is 8.41 µM (active). Consider `C[n+]1c2cc(N)ccc2cc2ccc(N)cc21` (tested in a mixture with another compound), for which the Potency is 6.68 µM (active).

With `Cc1c(C)n(Cc2ccccc2)c2ccc(C(=O)OCCN(C)C)cc12`, the Potency is 10.6 µM (active).

In the case of `O=C(Oc1ccccc1)c1cccc(C(=O)Oc2ccccc2)c1`, the Potency result was “inactive”. The same measure for `CC(C(O)c1ccccc1)N(C)CCOC(c1ccccc1)c1ccccc1` (stereo not given): 16.8 µM (active); for `C=CCCCCCCC=C`: “inactive”; for `CCCCCCCCCC(=O)N(C)C`: “inactive”.

On to `CCN(CC)CCOC(=O)C1(C2CCCCC2)CCCCC1`, for which the Potency was 23.7 µM (active). In the case of `Cn1cnc2ncnc(N)c21`, the Potency entry is “inactive”.

As to `CCc1cccc(C)c1`, the Potency result is “inactive”.

For `CC(COC(=O)c1ccccc1)OC(=O)c1ccccc1` (stereo not given), the Potency entry is “inactive”.

On to `Cc1occc1SSc1ccoc1C`, for which the Potency was 68.6 µM (active).

Turning to `CCN(CC)CCOc1ccc(C(O)(Cc2ccc(Cl)cc2)c2ccc(C)cc2)cc1` (stereo not given), the Potency was 7.5 µM (active). For the molecule `CCNc1nc(NC(C)CC)nc(OC)n1` (stereo not given), the Potency entry is “inactive”. In the case of `NCCCCCCNCCCCCCN`, the Potency entry is “inactive”.

Consider `NC1(c2ccc(-c3nc4ccn5c(=O)[nH]nc5c4cc3-c3ccccc3)cc2)CCC1`, for which the Potency was 13.3 µM (active). `CCN1CCN(c2cc(-c3ccc(F)cc3)c3c(n2)CCCCCC3)CC1`: the Potency is 18.8 µM (active). Consider `COC(=O)CC(C)CCC=C(C)C` (stereo not given), for which the Potency entry is “inactive”. The same measure for `CC(C)(C)CC(C)(C)c1ccccc1O`: 21.8 µM (active). For the molecule `Oc1c(Br)cc(Br)c2cccnc12`, the Potency is 16.8 µM (active). Consider `CC(CN(C)C)CN1c2ccccc2CCc2ccccc21` (stereo not given), for which the Potency is 11.4 µM (active). `CCCCCCCCCCCC(=O)N(CC)CC`: the Potency result was “inactive”. Consider `CN(C)CCCN1c2ccccc2CCc2ccccc21`, for which the Potency was 23.7 µM (active). Regarding `CCCCCCCCCCCCN(CCO)CCO`, the Potency is 15.3 µM (active). `CCN=c1cc2oc3cc(NCC)c(C)cc3c(-c3ccccc3C(=O)OCC)c-2cc1C`: the Potency is 609 nM (active) and 1.09 µM (active).
